As usually defined, the inhibition is how much of the control response was suppressed.

Results on 13 molecules are retold here after PubChem BioAssay.

For some assays here: Measured potencies and affinities stand elsewhere. Active and inactive are the calls of the source.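 Rule for the calls, unless noted: active = fluorescence ratio normalized to control raised more than 50% in primary screen plus both repeat runs; inactive = the rest.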

In test [1] the test system is TRPC4 beta (transient receptor potential cation channel C4), mouse. Briefly: TRPC4 cation channel opening, retest – cell-based, Fluo4 calcium, HEK293 TRPC4beta/mu-opioid, duplicates, 10 µM, confirmation (AID 2426).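 For activation: percent rise of integrated ratio over buffer wells lacking compound which define 0%.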 To be noted: Fluo4 calcium fluorescence, at 10 µM; stronger effect = higher value.
Test [2] concerns transient receptor potential cation channel C4 beta (TRPC4), mouse. The test can be described thus: TRPC4 cation channel opening, second retest – cell-based, second round, Fluo4, HEK293 TRPC4beta/mu-opioid, 1 µM, confirmation (AID 2461;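 active = primary screen active and over 50% activation in each of two duplicate runs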;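 for activation: 0% = wells without test compound as baseline of integrated fluorescence ratio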). As to conditions: Fluo4 calcium fluorescence, at 1 µM; stronger effect = higher value.
For test [3], the system named is TRPC4 (transient receptor potential cation channel C4 beta), mouse. Briefly: potentiation of DAMGO EC20 TRPC4 response – cell-based, second round, Fluo-4, HEK293 TRPC4beta/mu-opioid, 1 µM, confirmation (AID 2554;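 active = primary screen hit whose fluorescence ratio, in both repeats, exceeds the weak agonist control mean by 3 SD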). To be noted: DAMGO EC20, Fluo-4 calcium flux, at 1 µM; stronger effect = higher value. (In general: Calcium assays in cells follow changes in intracellular calcium, usually with a dye or a luminescent sensor.)

The subject of test [4] is TRPC4 beta (transient receptor potential cation channel C4), mouse. The test can be described thus: potentiation of DAMGO EC20 TRPC4 response – cell-based, Fluo-4, HEK293 TRPC4beta/mu-opioid, confirmation (AID 2555;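 active = primary screen hit whose calcium fluorescence ratio, in both repeats, exceeds the weak agonist control mean by 3 SD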). To be noted: DAMGO EC20, Fluo-4 calcium flux, at 10 µM; stronger effect = higher value.
Test [5] deals with Short transient receptor potential channel 4 (Mus musculus) (UniProt Q9QUQ5). The test can be described thus: blockers of DAMGO-evoked TRPC4 calcium flux – cell-based, Fluo4, HEK293 TRPC4beta/mu-opioid, confirmation (AID 2636;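 active = calcium signal cut by more than 3 SD below the full-agonist control yet still positive, in both repeats and the earlier primary screen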). As to conditions: at 10 µM; stronger effect = higher value.
Test [6] shares this target. The test can be described thus: blockers of DAMGO-evoked TRPC4 calcium flux – cell-based, second round, Fluo4, HEK293 TRPC4beta/mu-opioid, 1 µM, confirmation (AID 2637;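 active = calcium signal ratio cut to more than 3 SD under the fully stimulated control mean yet still positive, in both repeats and the primary screen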). As to conditions: at 1 µM; stronger effect = higher value.
Test [7] has the same target. Briefly: calcium entry via TRPC4 opening agents – cell-based, HEK293 TRPC4/mu-opioid, Fluo-4 calcium, dose response (AID 434937;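 active = primary screen activator hit with a dose response curve and TRPC4 channel activation at any tested dose; inactive = no activation, no dose response, or not a primary hit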). To be noted: HEK293 TRPC4 cells, Fluo-4 calcium fluorescence ratio; series mostly up to 20 µM.
Test [8] shares this target. The test can be described thus: potentiation of DAMGO-evoked TRPC4 calcium signal – cell-based, HEK293 TRPC4/mu-opioid, Fluo-4 calcium, EC20 DAMGO, dose response (AID 434941;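 active = earlier screen potentiator hit that boosts the TRPC4 ion channel at some dose, with a dose response; inactive = no potentiation, no dose response, or not a prior hit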;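 note: calcium entry triggered by an EC20 dose of DAMGO at the co-expressed mu-opioid receptor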). As to conditions: HEK293 TRPC4/mu-opioid cells, Fluo-4 calcium fluorescence; series mostly up to 20 µM.
For test [9] the target is unchanged. The test can be described thus: block of DAMGO-driven TRPC4 calcium entry – cell-based, HEK293 TRPC4/mu-opioid, Fluo-4 calcium, dose response (AID 434942;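 active = primary screen inhibitor hit that blocks the TRPC4 channel at some tested dose, yielding a dose curve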). As to conditions: HEK293 TRPC4/mu-opioid cells, DAMGO-evoked Fluo-4 calcium ratio; series mostly up to 20 µM.
Test [10] concerns the target Short transient receptor potential channel 6 (Mus musculus) (UniProt Q61143). Briefly: TRPC6 blockade by TRPC4 inhibitor hits – cell-based, HEK293, membrane potential dye, duplicate, selectivity assay for TRPC4 inhibitor project, confirmation (AID 434948;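 active = active in primary screen and both duplicates, each dropping signal beyond three positive-control SD with fluorescence still positive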). To be noted: HEK293 TRPC6, membrane potential dye fluorescence, at 10 µM, stimulated with maximal-effect acetylcholine; stronger effect = higher value.

For test [11] the target is unchanged. The test can be described thus: TRPC6 opening by TRPC4 activator hits – cell-based, HEK293, membrane potential dye, duplicate, selectivity assay for TRPC4 activator project, confirmation (AID 434950;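 active = membrane potential signal rise above negative control mean plus 3 SD in both duplicates, also active in the earlier TRPC4 screen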;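 for activation: 0% = buffer only wells and 100% = acetylcholine maximal-effect wells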). As to conditions: HEK293 TRPC6, membrane potential fluorescence, at 10 µM; activation: stronger effect = higher value; outcome: activation.
Test [12] shares this target. The test can be described thus: positive modulators of mouse TRPC6 channel – HEK293 cells, membrane potential dye, duplicate, selectivity assay for TRPC4 potentiator project, confirmation (AID 434952;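 active = compound raising the membrane signal above positive-control mean plus 3 SD in both repeats, and a primary screen hit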). As to conditions: HEK293 TRPC6, membrane potential dye fluorescence, at 10 µM, maximal acetylcholine added after compound; stronger effect = higher value.
For test [13], the target named is Short transient receptor potential channel 4 (Mus musculus) (UniProt Q9QUQ5). The test can be described thus: calcium flux activators in TRPC4/5HT1a cells, counter-screen for TRPC4 activator project, cell-based, second counter screen, HEK293 TRPC4/5HT1a, Fluo-4 (AID 434977;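 active = calcium signal rise above buffer-control mean plus 5 SD in both duplicates, and also a hit in the primary screen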;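 for activation: plate controls were assay buffer for no effect and maximal serotonin response for full effect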). To be noted: Fluo-4 calcium flux, at 10 µM; stronger effect = higher value.
The nature of test [14]: serotonin-gated TRPC4 signal block – cell-based, second counter screen, HEK293 TRPC4/5HT1a, Fluo-4, counter-screen for TRPC4 inhibitor project, confirmation (AID 434978;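 active = primary screen active whose calcium signal fell more than 3 SD beyond the full-serotonin control mean in both duplicate plates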;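 for outcome: serotonin given first at submaximal then at maximal dose after compound preincubation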). As to conditions: Fluo-4 calcium flux, at 10 µM, serotonin added to trigger calcium flux; stronger effect = higher value. For orientation: The purpose of a counterscreen is to sort out artefacts and off-target activity.

In test [15] the test system is TRPC4 (mouse), co-expressed with 5HT1a in HEK293. The test can be described thus: enhancement of serotonin-evoked TRPC4 response – cell-based, second counter screen, HEK293 TRPC4/5HT1a, Fluo-4, counter-screen for TRPC4 potentiator project, confirmation (AID 434979;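 active = signal rise over 3 SD above mean of control wells given weak agonist, in both repeats and first screen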). To be noted: Fluo-4 calcium flux, at 10 µM, serotonin added at its EC20 dose; stronger effect = higher value.
The nature of test [16]: nonspecific calcium rise without TRPC4 – cell-based, HEK293 mu-opioid receptor line, counter-screen for TRPC4 activator project, confirmation (AID 449723;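 active = hit in primary screen, with calcium signal over 5 SD above buffer well mean in both duplicates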;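 note: counter screen cells carry the mu-opioid receptor alone and lack TRPC4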). To be noted: HEK293 mu-opioid cells, Fluo-4 calcium fluorescence, at 10 µM; stronger effect = higher value.
A short description of test [17]: nonspecific potentiation of DAMGO calcium response – cell-based, HEK293 mu-opioid receptor line, counter-screen for TRPC4 allosteric potentiator project, confirmation (AID 449724;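 active = calcium signal rise more than 3 SD above the low-dose agonist control mean, in both duplicate plates and the primary screen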;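 note: HEK293 cells carrying mu-opioid receptor only with no TRPC4 channel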). As to conditions: HEK293 mu-opioid receptor cells, Fluo-4 calcium flux, at 10 µM, compound added before EC20 DAMGO stimulus; stronger effect = higher value.

Chain of Short transient receptor potential channel 4 (Mus musculus) (Q9QUQ5 whole entry, looked up): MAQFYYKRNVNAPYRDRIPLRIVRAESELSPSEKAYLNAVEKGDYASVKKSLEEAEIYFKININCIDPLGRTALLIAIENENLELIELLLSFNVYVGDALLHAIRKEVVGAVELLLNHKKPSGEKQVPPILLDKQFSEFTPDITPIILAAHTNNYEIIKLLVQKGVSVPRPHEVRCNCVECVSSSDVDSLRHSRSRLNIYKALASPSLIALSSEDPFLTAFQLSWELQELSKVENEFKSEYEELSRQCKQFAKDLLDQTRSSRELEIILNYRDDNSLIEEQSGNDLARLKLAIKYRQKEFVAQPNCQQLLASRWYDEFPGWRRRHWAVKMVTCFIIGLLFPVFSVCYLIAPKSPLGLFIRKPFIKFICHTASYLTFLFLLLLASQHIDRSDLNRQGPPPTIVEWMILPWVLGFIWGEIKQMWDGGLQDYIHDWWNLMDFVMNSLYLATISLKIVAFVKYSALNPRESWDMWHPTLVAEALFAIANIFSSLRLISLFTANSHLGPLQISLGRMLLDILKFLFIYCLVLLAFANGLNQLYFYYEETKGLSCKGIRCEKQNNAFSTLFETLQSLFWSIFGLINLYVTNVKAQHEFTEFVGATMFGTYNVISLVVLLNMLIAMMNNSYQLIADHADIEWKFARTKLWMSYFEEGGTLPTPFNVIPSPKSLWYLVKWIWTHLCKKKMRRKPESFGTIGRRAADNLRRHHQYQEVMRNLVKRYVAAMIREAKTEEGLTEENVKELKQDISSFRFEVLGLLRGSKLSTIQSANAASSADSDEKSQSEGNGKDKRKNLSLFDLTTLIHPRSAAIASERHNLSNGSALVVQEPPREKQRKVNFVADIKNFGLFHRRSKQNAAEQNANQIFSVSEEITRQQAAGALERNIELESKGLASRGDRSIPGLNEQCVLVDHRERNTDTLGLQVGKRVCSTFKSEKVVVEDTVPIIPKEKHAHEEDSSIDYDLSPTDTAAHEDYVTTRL
Chain of Short transient receptor potential channel 6 (Mus musculus) (Q61143 whole entry, looked up): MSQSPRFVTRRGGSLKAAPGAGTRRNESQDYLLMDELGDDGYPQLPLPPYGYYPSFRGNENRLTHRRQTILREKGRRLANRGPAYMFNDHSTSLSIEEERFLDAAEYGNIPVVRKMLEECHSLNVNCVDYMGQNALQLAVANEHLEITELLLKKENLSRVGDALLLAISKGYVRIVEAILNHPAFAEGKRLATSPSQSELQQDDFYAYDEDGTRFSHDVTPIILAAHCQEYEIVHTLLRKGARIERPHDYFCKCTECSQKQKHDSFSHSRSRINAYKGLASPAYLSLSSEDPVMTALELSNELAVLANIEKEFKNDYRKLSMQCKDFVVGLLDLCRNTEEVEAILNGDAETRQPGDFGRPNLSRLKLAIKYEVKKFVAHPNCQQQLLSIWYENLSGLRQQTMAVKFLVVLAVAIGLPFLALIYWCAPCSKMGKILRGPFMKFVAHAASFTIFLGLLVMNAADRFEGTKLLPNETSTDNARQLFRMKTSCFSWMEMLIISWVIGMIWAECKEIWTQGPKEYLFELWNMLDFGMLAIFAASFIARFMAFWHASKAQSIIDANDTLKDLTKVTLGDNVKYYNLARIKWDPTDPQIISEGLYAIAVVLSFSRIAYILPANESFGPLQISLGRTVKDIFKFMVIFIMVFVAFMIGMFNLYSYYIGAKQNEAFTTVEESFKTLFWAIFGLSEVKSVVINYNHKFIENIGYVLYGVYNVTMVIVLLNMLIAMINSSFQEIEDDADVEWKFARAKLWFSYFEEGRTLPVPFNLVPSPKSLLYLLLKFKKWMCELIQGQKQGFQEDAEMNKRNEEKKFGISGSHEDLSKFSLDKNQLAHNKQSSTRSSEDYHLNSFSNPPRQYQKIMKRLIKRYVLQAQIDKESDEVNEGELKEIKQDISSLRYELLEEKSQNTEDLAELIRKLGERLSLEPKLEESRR

For the molecule `CCOc1ccc(OCC(O)CNC2CCN(Cc3ccccc3)CC2)cc1` (stereo unspecified), the activation in test [1] was 144% (active); in [2], 94% (active); in [11], 83% (active); in test [13], 35.4% (active). The result in test [3], in [4], in test [6], in test [7], in test [8] and in test [9] was inactive. Moreover, the outcome in test [12], in test [15], in test [16] and in [17] was inactive. Moreover, the values for the inhibition in test [5], in test [10] and in [14] were 36% (active), 34.5% (active) and 25.6% (active), respectively.

On to `CN(CC(=O)Nc1sc2c(c1C#N)CCCCC2)Cc1nc2ccccc2c(=O)[nH]1`, for which the result in test [1], in [2], in [3], in test [4], in test [5] and in test [6] was inactive. For the same molecule, the outcome in [7], in test [8], in [9], in test [10], in [11] and in test [12] was inactive. For the same molecule, the outcome in test [13], in [14], in test [15], in test [16] and in test [17] was inactive.

With `O=c1[nH]ncc(N2CCN(Cc3ccccc3)CC2)c1Cl`, the result in [1], in test [2], in test [3], in [4], in test [5] and in [6] was inactive. The outcome in test [7], in test [8], in [9], in test [10], in test [11] and in test [12] was inactive. Also, the result in test [13], in test [14], in test [15], in test [16] and in test [17] was inactive.

As for `O=C(COC(=O)c1cc2c(s1)CCCCC2)NC1CCS(=O)(=O)C1` (stereo unspecified), the outcome in [1], in [2], in [3], in [4], in [5] and in test [6] was inactive. Moreover, the outcome in [7], in [8], in test [9], in test [10], in test [11] and in test [12] was inactive. Also, the outcome in test [13], in test [14], in test [15], in test [16] and in test [17] was inactive.

Turning to `Cc1ccc(CC(=O)NCC(c2ccco2)N(C)C)cc1C` (stereo unspecified), the result in [1], in test [2], in test [3], in [4], in test [5] and in [6] was inactive. In addition, the outcome in test [7], in test [8], in test [9], in test [10], in test [11] and in test [12] was inactive. Further, the result in test [13], in [14], in test [15], in test [16] and in [17] was inactive.

Regarding `Cc1cc(C)c(C(=O)c2ccc(C(=O)N3CCCCC3)cc2)c(C)c1`, the outcome in test [1], in [2], in test [3], in test [4], in test [5] and in test [6] was inactive. Also, the outcome in test [7], in [8], in [9], in test [10], in test [11] and in test [12] was inactive. The outcome in test [13], in test [14], in test [15], in test [16] and in test [17] was inactive.

`Cc1ccc(C[n+]2cccc(-c3ccccc3)c2)c(C)c1`: the result in test [1], in test [2], in [3], in test [4], in test [5] and in test [6] was inactive. In addition, the result in test [7], in test [8], in [9], in [10], in [11] and in test [12] was inactive. Besides, the outcome in test [13], in test [14], in test [15], in test [16] and in test [17] was inactive.

With `c1ccc2c3c([nH]c2c1)CCNC3`, the result in [1], in [2], in test [3], in [4], in test [5] and in [6] was inactive. The result in [7], in test [8], in [9], in [10], in test [11] and in test [12] was inactive. Also, the outcome in test [13], in [14], in test [15], in [16] and in test [17] was inactive.

With `C/C(=C\c1cccc(Cl)c1Cl)C(=O)c1c(C)cc(C)[nH]c1=O`, the outcome in [1], in [2], in test [3], in test [4], in [5] and in test [6] was inactive. The outcome in test [7], in test [8], in test [9], in test [10], in test [11] and in test [12] was inactive. Further, the outcome in test [13], in test [14], in test [16] and in [17] was inactive. In addition, the potentiation in test [15] is 16.5% (active).

Consider `Cc1cc(OCC(=O)N2CCCC2)cc(C)c1Cl`, for which the outcome in [1], in [2], in test [3], in [4], in test [5] and in test [6] was inactive. For the same molecule, the outcome in [7], in test [8], in test [9], in [10], in test [12] and in test [13] was inactive. The result in [14], in test [15], in [16] and in [17] was inactive. In addition, the activation in [11] is 38% (active).

For the molecule `O=C(COC(=O)c1ccccc1C(=O)N1CCN(c2ccccc2)CC1)Nc1ccc(F)cc1`, the outcome in test [1], in [2], in test [3], in test [5], in [6] and in [7] was inactive. Moreover, the result in test [8], in test [9], in [10], in test [11], in test [12] and in test [13] was inactive. Further, the result in [14], in test [16] and in test [17] was inactive. Further, the potentiation in [4] is 16% (active); in [15], 50.1% (active).

Regarding `CCC(CC)c1nnc(NC(=O)c2c(C)nn(Cc3ccccc3Cl)c2C)s1`, the outcome in test [1], in test [2], in test [3], in test [4], in test [5] and in [6] was inactive. Further, the outcome in [7], in test [8], in test [9], in [10], in [11] and in test [12] was inactive. Further, the result in test [13], in test [14], in [16] and in [17] was inactive. Also, the potentiation in test [15] is 36.2% (active).

On to `CC1CCCCC1NC(=O)c1cc2ccccc2o1` (stereo unspecified), for which the result in [1], in test [2], in [3], in test [5], in test [6] and in test [7] was inactive. Moreover, the outcome in test [8], in test [9], in [10], in test [11], in test [12] and in test [13] was inactive. Further, the result in test [14], in test [16] and in [17] was inactive. In addition, the potentiation in test [4] was 46% (active); in test [15] it was 42.2% (active).
